This is an account of results in PubChem BioAssay AID1986 (Sanford-Burnham Center for Chemical Genomics, 2009).

This assay in a line: cell-free HIV fusion peptide-binding blockers – biochemical, uHTS, fluorescence dequenching, primary screen (AID 1986). As to conditions: 30 min, stronger effect = higher value.
[1] abbreviates: measured here: repeat confirmation average inhibition, at 18.6 µM.

Molecules are shown by their SMILES. In all, about 290,000 compounds went through this assay and about 890 (0.31%) were called active. No stated cut-off is given here; in the data, active means inhibition mostly above about 52% (no sharp cut-off); inactive means mostly below about 76%. Only a selection was taken, and actives are over-represented in it overall.

As for `COc1cc([N+](=O)[O-])ccc1NC(=O)NCc1ccccn1`, for the setting “at 20 µM”, the inhibition (commonly the change of the read-out against control, counted positive when it falls) was -3.2% (inactive). On the same count and under the same terms, with `N#C/C(=C\c1ccc(-c2ccc([N+](=O)[O-])cc2)o1)C(=O)Nc1nc(-c2cccs2)cs1` the figure was -1.7% (inactive); with `CN(C)c1ccc(/C=C2\CCCCC2=O)cc1`, 3.4% (inactive).

`COc1ccc(OC)c(/C=c2\sc3nc(-c4cccs4)nn3c2=O)c1`: the inhibition (at 20 µM) was 60.9% (active) and the inhibition under setting [1] is 58%. As to `Oc1[nH]c2ccccc2c1N=Nc1ccc(F)cc1`, under “at 20 µM”, the inhibition is 150% (inactive).

As for `O=C(O)c1ccccc1NS(=O)(=O)c1cccc(C(F)(F)F)c1`, where the note is “at 20 µM”, the inhibition is 7.8% (inactive).

On to `CCOc1cc(/C=C2\C(=O)ON=C2c2ccccc2)ccc1OC`, for which, for the setting “at 20 µM”, the inhibition was 0.3% (inactive). Same read-out and setting: as for `COc1cccc(-c2c(C(=O)N/N=C/c3cccnc3)nnn2-c2nonc2N)c1`, the figure is -0.9% (inactive); as for `Cc1ccsc1/C=N/NC(=O)c1ccccn1`, -0.7% (inactive). On to `Cc1cc(-c2csc(NC(=O)c3ccc(=O)[nH]c3)n2)c(C)n1Cc1ccccc1`, for which the inhibition by setting is: (at 20 µM) 84.8% (inactive); under setting [1], 2.3%. In the case of `CC(CCc1ccccc1)NC(=O)CSc1cccc[n+]1[O-]` (configuration not stated), the inhibition (at 20 µM) was 2.5% (inactive).

For `Cc1c(C#N)c(O)[nH]c(=O)c1N=Nc1ccc(S(N)(=O)=O)cc1`, the inhibition (at 20 µM) is 12% (inactive). Turning to `Cc1ccc([N+](=O)[O-])cc1S(=O)(=O)Nc1ccc(C(=O)N(C)C)cc1`, for the setting “at 20 µM”, the inhibition was -0.4% (inactive). As for `O=C1NC(=S)/C(=C\c2ccc(-c3ccccc3Cl)o2)S1`, the inhibition reads like this: (at 20 µM) 70.7% (inactive); under setting [1], 0.5%.

With `CS(=O)(=O)C1=NSC2=NC(=O)/C(=C\c3cccn3-c3ccccc3Cl)C(=N)N21`, the inhibition (at 20 µM) is 78.5% (active). As for `COc1cccc(/C=C(\CC(=O)O)c2nc3ccccc3s2)c1`, the inhibition (at 20 µM) was 3.6% (inactive).

On to `N#CC1=C(N)SC(N)=C(C#N)C1c1ccoc1`, for which the inhibition (at 20 µM) is 97.5% (active). The same measure, in the same setting: with `COC(=O)c1cc(N2CCN(C)CC2)nc2ccccc12` the figure was 114% (active). The same measure, in the same setting: as for `CCC1=NN2C(=N)/C(=C\c3cccn3-c3ccc(C)c(C)c3)C(=O)N=C2S1`, the figure is 35.7% (inactive).

Take `Cc1ccc(-c2cc(-c3ccco3)c3c(N)c(C(=O)NN)oc3n2)cc1`: the inhibition by setting is: (at 20 µM) 60.5% (inactive); under setting [1], 7.9%. On the same counts, the results for `COc1cccc(Nc2nc3ccccc3nc2NS(=O)(=O)c2cccs2)c1` are 69.4% (inactive) and 30.8%. Turning to `CN(C(=O)c1ccc(S(=O)(=O)N(C)C)cc1)c1ccc2ccccc2c1`, the inhibition (at 20 µM) is -2% (inactive). Still for that read-out and setting: with `CC(C)OC(=O)c1cccc2c1C(=O)c1ccccc1-2` the figure was -0.7% (inactive); with `O=c1c2c([nH]n1-c1ccccc1)CCSC2`, 3.5% (inactive). In the case of `Cc1ccc(N=C2NC(=O)/C(=C\c3ccco3)S2)cc1`, the inhibition (at 20 µM) is 57.5% (active). With `Oc1c(Br)cc(/C=N/n2c(-c3ccccc3)n[nH]c2=S)cc1Br`, the inhibition is, setting by setting: (at 20 µM) 64.4% (inactive); under setting [1], 15.2%. Consider `Oc1ccccc1N1CCN(C(=S)NCCc2ccccc2)CC1`, for which, for the setting “at 20 µM”, the inhibition was 9.4% (inactive). Turning to `COc1cc(/C=C2/SC(=S)N(Cc3ccccc3)C2=O)cc(Cl)c1O`, the inhibition (at 20 µM) was 119% (active) and the inhibition under setting [1] is 88%. Regarding `N#CC1=C(N)C(C#N)(C#N)C2(CCC3(CC2)OCCO3)C2CC3(CC=C12)OCCO3` (configuration not stated), the inhibition (at 20 µM) was 5.6% (inactive).

Turning to `CCOC(=O)N1CCN(C(=O)C2CCN(S(=O)(=O)c3c(C)cc(C)cc3C)CC2)CC1`, the inhibition (at 20 µM) was -1.7% (inactive).

Take `Cc1ccc(/C=C2\Oc3c(ccc(O)c3CN3CCN(C)CC3)C2=O)cc1`: the inhibition (at 20 µM) was 45.4% (inactive).

As to `Cc1ccc(NC(=S)N(Cc2ccc(Br)cc2)Cc2ccc(C(=O)O)cc2)cc1C`, where the note is “at 20 µM”, the inhibition is 36.8% (inactive). Take `N#C/C(=N\Nc1ccc(S(=O)(=O)N2CCc3ccccc32)cc1)C(N)=S`: for the setting “at 20 µM”, the inhibition was 51.3% (active).

Regarding `O=C(c1ccccc1)N1N=C(c2ccccc2)CC1c1ccccc1` (configuration not stated), the inhibition (at 20 µM) is 1.1% (inactive). Consider `Cc1ccc(/C=C(\C#N)C(=O)NC(C)c2ccccc2)o1` (configuration not stated), for which the inhibition (at 20 µM) was 0.2% (inactive). As to `CC1=C(C(=O)NC2CCCc3c2cnn3-c2cccc(C)c2C)OCCO1` (configuration not stated), the inhibition (at 20 µM) is -0.2% (inactive). Same read-out and setting: with `Cn1cccc1/C=C1\SC(=S)N(NC(=O)c2cccc(Cl)c2)C1=O` the figure was 25.6% (inactive). In the case of `Cc1ccc(/C(O)=C2/C(=O)C(=O)N(CC(=O)O)C2c2ccc([N+](=O)[O-])cc2)cc1` (configuration not stated), the inhibition (at 20 µM) was 3.5% (inactive). `COC(=O)c1ccc(COc2ccc(/C=N/Nc3cccc(C(=O)O)c3)cc2)cc1`: for the setting “at 20 µM”, the inhibition was 58.9% (active). In the case of `COc1ccccc1/C=C/C=C1\Oc2c(ccc(O)c2CN2CCN(CCO)CC2)C1=O`, the inhibition (at 20 µM) is 122% (active). Same read-out and setting: with `CCCN(CCC)c1nc2c(C)cccn2c(=O)c1/C=C1/SC(=S)N(Cc2ccco2)C1=O` the figure was 49.5% (inactive). Take `COC(=O)Cn1cc(/C=C/c2cc[n+](C)cc2)c2ccccc21`: the inhibition was 115% (active) (at 20 µM) and 96.1% under setting [1]. In the case of `CN(C)c1cncc(C(=O)O)c1`, the inhibition (at 20 µM) was -0.6% (inactive). On to `COc1ccc2sc(C)[n+](C)c2c1`, for which, for the setting “at 20 µM”, the inhibition was -2.6% (inactive). For `O=C(/C=C/c1ccco1)Nc1ccccc1C(=O)O`, the inhibition is, setting by setting: (at 20 µM) 58.3% (inactive); under setting [1], 24.2%. `O=C(OCCN1C(=O)c2cccc3c(N4CCOCC4)ccc(c23)C1=O)c1cccc(Cl)c1`: the inhibition (at 20 µM) was 151% (inactive).

As to `CN1CC=C2C(C#N)=C(N)C(C#N)(C#N)C(Cc3ccccc3)C2C1` (configuration not stated), the inhibition (at 20 µM) was 52.9% (active). On the same count and under the same terms, with `c1ccc(-c2nc3ccccc3c3nncn23)cc1` the figure was -1.8% (inactive).
